Most compounds without a hit are left out; they make up all but 4.1% or so of the library.
AmpC inh detg = inhibitors of E. coli AmpC beta-lactamase with detergent. AmpC hydrolysis of nitrocefin, absorbance 480 nm, 0.01% Triton. P00811. hit rate 0.041% among 370,000. Potency, µM (doses to about 114 µM), without a hit: top-dose activity change, negative = inhibition, most hits filed as inhibitors. AID 485294;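 note: 0% = no-compound wells and -100% = no-enzyme wells; nearly all actives have a fitted effect of over 25% in size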
Target sequence (P00811 whole entry, looked up): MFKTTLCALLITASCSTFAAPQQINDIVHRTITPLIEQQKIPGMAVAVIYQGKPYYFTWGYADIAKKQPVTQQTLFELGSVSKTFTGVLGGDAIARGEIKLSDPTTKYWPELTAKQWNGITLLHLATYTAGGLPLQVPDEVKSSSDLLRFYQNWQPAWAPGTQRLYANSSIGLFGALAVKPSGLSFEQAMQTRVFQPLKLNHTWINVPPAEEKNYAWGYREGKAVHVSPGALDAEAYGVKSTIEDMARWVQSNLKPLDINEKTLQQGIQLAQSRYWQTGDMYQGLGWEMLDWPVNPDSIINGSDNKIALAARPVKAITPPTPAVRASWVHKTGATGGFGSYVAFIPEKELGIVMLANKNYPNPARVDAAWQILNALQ
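20 mM phosphate pH 7.0 + 0.01% (detergent screen) or 0.0001% Triton X-100; 5.3 nM AmpC reagent; cpd preinc 15 min RT; nitrocefin (800 uM stock) to start; A480 q20 s × 4 min; Activity was normalised to no-enzyme and no-compound control wells.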
Sm TGR block = S. mansoni TGR enzyme inhibition; Q962Y6; purified TGR, DTNB reduction, TNB absorbance 405 nm; Potency, µM (doses to about 114 µM), without a hit: at the highest dose activity change, negative = inhibition, actives largely listed as inhibitors; hit rate 3% among 360,000; AID 485364; note: nearly all actives have a fitted effect of over 60% in size
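Kinetic colorimetric format: TGR-catalysed, NADPH-driven DTNB reduction monitored via TNB absorbance. Enzyme dispensed at 20 nM; compound exposure 15 min at room temperature before reaction start.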
AmpC no deterg = AmpC beta-lactamase inhibition without detergent; P00811; AmpC nitrocefin hydrolysis, absorbance 480 nm, 0.0001% Triton; Potency, µM (doses to about 57.1 µM), for inactives: top-dose activity change, negative = inhibition, hits mostly inhibitors; hit rate 0.52% among 330,000;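 note: plate controls were no compound for no effect and no enzyme for full effect; nearly all actives have a fitted effect of over 20% in size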
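20 mM phosphate pH 7.0 + 0.01% (detergent screen) or 0.0001% Triton X-100; 5.3 nM AmpC reagent; cpd preinc 15 min RT; nitrocefin (800 uM stock) to start; A480 q20 s × 4 min; Activity was normalised to no-enzyme and no-compound control wells.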
AMA1 RON2 block = inhibitors of Plasmodium falciparum AMA1-RON2 interaction; hit rate 0.2% among 360,000; AlphaScreen AMA1-biotinylated RON2 peptide binding; AID 720542; Potency, µM (top dose mostly 58.2 µM), for inactives: at the highest dose activity change, negative = inhibition, actives largely listed as inhibitors;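 note: 0% = vehicle wells and -100% = peptide control; nearly all actives have a fitted effect of over 45% in size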
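AMA1 (3D7) with his tag at 25 nM final met compounds first, then biotinylated RON2 peptide at 25 nM; detection used donor plus acceptor beads, 10 µg/mL apiece, read by AlphaScreen after 30 min at room temperature.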
FMDV antiviral = foot and mouth disease virus antiviral activity; FMDV antiviral cell-based qHTS; Potency, µM (series often up to 57.9 µM), for the others: at the top dose activity change, negative = inhibition, actives largely listed as inhibitors; hit rate 1.2% among 410,000; AID 1159524; calls by dose curve; tested in HEK293T cells; note: read-out not given here; nearly all actives have a fitted effect of over 45% in size
The depositor's hits bear a star; ? = inconclusive; . = no result shown; [ ] = another dose, or the depositor's remark. Unless noted, calls come from the whole dose curve; as a rule, active = well fitted curve in the direction sought with a large enough effect; inconclusive = small, poorly fitted or top-dose-only effect, or another doubt; inactive = no such curve, though single readings can be large; an effect the other way counts as inactive or inconclusive. Unless noted, % is set by controls: 0 for no effect and ±100 for the full control effect; potency is the fitted concentration of half-maximal effect.

SMILES	AmpC inh detg	Sm TGR block	AmpC no deterg	AMA1 RON2 block	FMDV antiviral
CCN(CC)CCCNC(=O)CSc1nc2nc(C)c(Cc3c(F)cccc3Cl)c(C)n2n1	9.4%	2.9%	.	.	-16.0%
Cc1cccc2c(=O)cc(CSc3ccccc3NC(=O)C(C)(C)C)[nH]c12	-4.9%	0.5%	.	.	0.0%
COCCNC(=O)c1ccc(CS(=O)(=O)c2ccc(C)cc2)o1	-4.8%	35.5µM*	0.0%	1.2%	-22.4%
CCOc1ccc(N(C)S(=O)(=O)c2cc(-c3cc(C)no3)ccc2CC)cc1	1.4%	3.2%	5.4%	16.6%	17.8µM*
COC(=O)c1cc(S(=O)(=O)Nc2cccc(OC)c2)cn1C	?	-23.1%	?	-6.5%	19.9%
COc1ccc(S(=O)(=O)Cc2ccc(C(=O)NCc3cccnc3)o2)cc1	-9.7%	35.5µM*	-3.8%	0.0%	?
O=C(Nc1cccc(-n2cnnn2)c1)c1ccoc1COc1ccc(Cl)cc1	-10.2%	-3.8%	7.08µM*	-7.7%	-21.5%
CCC(=O)OCOc1ccc(/C=C2/CCC(CN(C)C)C2=O)cc1 (stereo not drawn)	.	.	.	-8.2%	31.6µM*
N#CC1=C(N)Oc2cc3ccccc3cc2C1c1cccnc1 (stereo not drawn)	1.4%	?	-14.5%	-5.5%	-15.3%
CCc1ccc(Nc2nnc(SCC(=O)Nc3sccc3C(N)=O)s2)cc1	5.5%	0.7%	15.8µM*	13.1%	?
CC(=O)c1ccc(NC(=O)c2noc3c2CCC3)cc1	?	39.8µM*	?	-19.2%	?
O=C(COC(=O)c1ccc(NS(=O)(=O)c2cccs2)cc1)NCc1ccco1	-4.7%	11.2µM*	-39.5%	-12.9%	-12.8%
Cn1cnc(S(=O)(=O)Nc2ccccc2N2CCOCC2)c1	2.8%	2.5%	-9.3%	17.3%	1.1%
C[C@H](N)C(=O)N[C@@H](C)C(=O)N[C@@H](Cc1ccccc1)C(=O)CCl	.	.	.	.	2.9%[97.4 µM]
CC(=O)c1sc(NC(=O)c2ccc(Br)o2)nc1C	11.1%	-26.8%	-31.7%	20.9%	0.0%
Cc1ccc(S(=O)(=O)C(CNC(=O)C(=O)NCc2ccc(Cl)cc2)c2cccs2)cc1 (stereo not drawn)	-4.4%	22.4µM*	.	.	-8.4%
CCOP(=O)(Cc1cc(C(C)=O)c(C)o1)OCC	-2.4%	39.8µM*	7.3%	-9.4%	-64.2%
O=C(COC(=O)c1ccc(S(=O)(=O)NCc2ccco2)cc1)NCc1ccccc1	.	.	-18.1%	-12.3%	-18.5%
O=C(Nc1nc(-c2ccco2)c(-c2ccco2)s1)c1ccc(F)cc1F	0.0%	10µM*	-42.9%	-9.1%	20.1%
Cc1cc2ccccc2n1-c1ccc(C(=O)N2CCCCC2)s1	5.6%	9.1%	.	.	-11.8%
Cc1ccc(-n2nnnc2SCC(=O)N2CC(=O)Nc3ccccc32)cc1	5.6%	44.7µM*	-22.4%	2.9%	?
C/C=C1/C[N+]2(C)CCC34C(=C(C=O)[C@H]1C[C@@H]32)Nc1ccccc14 (stereo partly drawn)	?	28.2µM*	-20.6%	-8.8%	-21.9%
O=C(CCN1C(=O)/C(=C/c2ccco2)SC1=S)Nc1ccc(C(=O)O)c(O)c1	-3.9%	?	-40.8%	-19.8%	14.9%
O=C(O)CSc1nc2ccccc2nc1Cc1ccccc1F	-6.7%	29.7%	-31.2%	-3.2%	14.4%
O=C(O)CN(CC(=O)O)CC1=CC2C(=CC1=O)Oc1cc(O)c(CN(CC(=O)O)CC(=O)O)cc1C21OC(=O)c2ccccc21 (stereo not drawn)	.	.	.	.	-1.3%
SMILES	AmpC inh detg	Sm TGR block	AmpC no deterg	AMA1 RON2 block	FMDV antiviral
Cc1cnc(C)c(-c2cccc3c2OC(CNC(=O)C2(c4ccc(Cl)cc4)CC2)C3)n1 (stereo not drawn)	.	.	.	.	-7.7%
COc1ccc(OCC(=O)NNc2c3ccccc3nc3ccccc23)cc1	?	-8.4%	?	-16.9%	22.4µM*
O=C(N/N=C\C=C\c1ccc(Br)cc1)c1ccc2c(c1)OCO2	44.7µM*	-1.6%	-33.5%	11.4%	-9.0%
O=C(/C=C/c1ccco1)c1ccc(O)cc1	0.9%	3.55µM*	-31.3%	.	.
NC[C@@H](O)c1ccc(O)c(O)c1	.	.	.	.	30.8%
Cc1ccc(/C=C/C(=O)c2ccc(O)cc2)cc1	4.5%	-35.6%	-37.1%	6.5%	11.8%
CCOc1ccc(CNC(=O)CCn2c(=O)c3cccn3c3cccnc32)cc1	1.7%	-15.4%	.	.	19.2%
Cc1ccc(C(=O)/C=C/C(=O)O)cc1	-3.1%	2.51µM*	-26.4%	20.6%	?
O=C(CSc1ccc2ccccc2c1)NCCc1ccc(O)c(O)c1	?	11.2µM*	-33.5%	-16.3%	?
COc1ccc(CN2[C@@H](CC(C)=O)c3ccc(/C=C/C(C)=O)cc3S2(=O)=O)cc1	.	.	.	-1.1%	31.6µM*
Cc1cccc(N(C)C(=O)CCS(=O)(=O)c2ccc3c(c2)oc(=O)n3C)c1	4.4%	39.8µM*	.	.	-12.1%
Cc1ccc(C(=O)NC(=S)NNC(=O)c2ccc([N+](=O)[O-])cc2)cc1	-12.1%	1.0%	-40.1%	126.4%	-18.6%
O=C(CN1CCCCC1)Nc1cccc(-n2cnnn2)c1	0.9%	2.9%	0.141µM*	-0.9%	2.6%
Nc1ccc2ccc3cccc[n+]3c2c1	-13.6%	31.6µM*	-7.2%	-5.8%	-9.3%
Cc1ccc(S(=O)(=O)N(C)c2ccc(OCC(=O)NCc3ccco3)cc2)cc1	1.8%	1.5%	-7.1%	-19.7%	-10.3%
C/C=C(\C)C(=O)NCCN1C2=NC[C@H](C(C)C)N2C[C@@H]1Cc1ccc(OC)cc1	-5.6%	0.0%	8.3%	148.0%	-4.8%
CCCN(CCC)CC(O)Cn1cc(/C=C/C(=O)c2ccc(OCC)cc2)c2ccccc21 (stereo not drawn)	21.8%	2.2%	.	.	0.0%
Cc1cc(C)c2nc(N(Cc3cccnc3)C(=O)CCOc3ccccc3)sc2c1	0.3%	44.2%	.	.	-9.5%
N/C(Cc1cccc2ccccc12)=N\OC(=O)c1ccc(Br)o1	0.1%	44.7µM*	-28.6%	.	.
COc1ccc(-n2c(O)c(/C=C3\C=Nc4ccc(Br)cc43)c(=O)[nH]c2=O)c(OC)c1	3.1%	?	1.9%	-6.0%	25.1µM*
